Compounds with a hit are over-represented: about 11% of the library has one in this group of screens.
NIH3T3 tox: NIH 3T3 cell cytotoxicity; NIH 3T3 viability, CellTiter-Glo ATP luminescence, 48-72 h; hit rate 4.3% among 94,000; AID 1345082; Potency, µM (doses to about 96.7 µM), without a hit: top-dose activity change, negative = cytotoxicity, usual class: inhibitors; active = well fitted curve in the direction sought with a large enough effect; inconclusive = small, poorly fitted or top-dose-only effect, or another doubt; inactive = no such curve, though single readings can be large; an effect the other way counts as inactive or inconclusive; also: % is scaled to controls: 0 for no effect and ±100 for the full control effect; nearly all actives have a fitted effect of over 55% in size
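Cytotoxicity is measured as loss of cellular ATP: NIH 3T3 cells (400/well) are exposed to compound for 48 or 72 hr at 37 °C, then CellTiter-Glo luminescence is imaged after 10 min at room temperature.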
HEK293 tox: HEK 293 cell cytotoxicity | HEK 293 viability, ATP luminescence (CellTiter-Glo), 48-72 h | Potency, µM (highest dose often 115 µM), inactives show top-dose activity change, negative = cytotoxicity, usual class: inhibitors | hit rate 6.6% among 94,000 | AID 1345083; active = well fitted curve in the direction sought with a large enough effect; inconclusive = small, poorly fitted or top-dose-only effect, or another doubt; inactive = no such curve, though single readings can be large; an effect the other way counts as inactive or inconclusive; also: % is scaled to controls: 0 for no effect and ±100 for the full control effect; nearly all actives have a fitted effect of over 60% in size
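Pintool-delivered compounds were incubated with HEK 293 cells (250 cells/well) at 37 degree Celsius for 48 or 72 hr. ATP-dependent luminescence (CellTiter-Glo) then reported remaining viable cells.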
Luciferase inh: blocks purified firefly luciferase enzyme activity; P08659; purified P. pyralis luciferase, luminescence, biochemical; Potency, µM (titrated, usually from 115 µM), actives largely listed as inhibitors; hit rate 2.5% among 76,000; active = well fitted curve in the direction sought with a large enough effect; inconclusive = small, poorly fitted or top-dose-only effect, or another doubt; inactive = no such curve, though single readings can be large; an effect the other way counts as inactive or inconclusive; also: % is scaled to controls: 0 for no effect and ±100 for the full control effect; nearly all actives have a fitted effect of over 65% in size
Target sequence (P08659 whole entry, looked up): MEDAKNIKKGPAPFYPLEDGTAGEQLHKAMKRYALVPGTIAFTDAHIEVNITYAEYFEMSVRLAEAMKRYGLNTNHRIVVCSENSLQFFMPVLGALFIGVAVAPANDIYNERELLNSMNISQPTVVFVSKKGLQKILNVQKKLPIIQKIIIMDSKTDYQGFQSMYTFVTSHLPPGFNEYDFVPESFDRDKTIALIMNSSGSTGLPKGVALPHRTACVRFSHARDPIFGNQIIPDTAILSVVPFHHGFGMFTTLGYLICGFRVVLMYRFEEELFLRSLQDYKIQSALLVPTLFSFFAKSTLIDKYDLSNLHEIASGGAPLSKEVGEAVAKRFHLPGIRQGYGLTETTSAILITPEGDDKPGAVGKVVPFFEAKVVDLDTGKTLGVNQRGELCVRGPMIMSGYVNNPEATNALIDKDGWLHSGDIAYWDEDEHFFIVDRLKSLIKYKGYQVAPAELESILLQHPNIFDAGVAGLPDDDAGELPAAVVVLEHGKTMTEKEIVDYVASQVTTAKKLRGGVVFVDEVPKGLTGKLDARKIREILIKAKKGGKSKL
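Biochemical qHTS: compound (6-point titration) added to 10uM D-luciferin plus 10uM ATP in Tris acetate pH 7.5 buffer with Mg, Tween-20 and BSA, then purified enzyme at 10nM; light output imaged.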
NPR1 antag: human Npr1 receptor antagonism. hit rate 1.6% among 76,000. AID 1347048. Potency, µM (highest dose often 46.3 µM), without a hit: top-dose activity change, negative = inhibition, actives largely listed as inhibitors. HEK293 hNpr1 GloSensor cGMP, ANP-stimulated luminescence; also: % is scaled to controls: 0 for no effect and ±100 for the full control effect; nearly all actives have a fitted effect of over 60% in size
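Compound pre-incubated 30 min at room temperature on GloSensor-loaded HEK293 cells stably carrying hNpr1 and the pGS-40F cGMP biosensor. Stimulation uses hNppA at 0.1 nM final; luminescence is taken at baseline and 20 min post-agonist.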
NPR1 antag cnf: hNpr1 antagonism, confirmation assay; hit rate 76% among 1,400; shares compounds with NPR1 antag; HEK293 hNpr1 cGMP GloSensor luminescence, ANP-stimulated; AID 1347044; Potency, µM (titrated, usually from 57.6 µM), for inactives: at the highest dose activity change, negative = inhibition, hits mostly inhibitors; also: nearly all actives have a fitted effect of over 70% in size
Npr2 selectivity: antagonizes human Npr2, subtype selectivity check. shares compounds with NPR1 antag. HEK293 hNpr2 GloSensor cGMP luminescence, CNP-stimulated. Potency, µM (doses to about 57.6 µM), for inactives: at the top dose activity change, negative = inhibition, actives largely listed as inhibitors. hit rate 67% among 1,400. AID 1347046; also: nearly all actives have a fitted effect of over 70% in size
FLuc counter: inhibits firefly luciferase, false Npr1 antagonist flag | shares compounds with NPR1 antag | purified FLuc enzyme, luminescence, Km substrate | Potency, µM (highest dose often 57.6 µM), without a hit: at the top dose activity change, negative = inhibition, hits mostly inhibitors | hit rate 0.7% among 1,400 | AID 1347047; active = well fitted curve in the direction sought with a large enough effect; inconclusive = small, poorly fitted or top-dose-only effect, or another doubt; inactive = no such curve, though single readings can be large; an effect the other way counts as inactive or inconclusive; also: 0% is about no effect
GloSensor cGMP: reduces cGMP signal in GloSensor control cells. HEK293 GloSensor cGMP, SNP-stimulated, luminescence. shares compounds with NPR1 antag. hit rate 69% among 1,400. Potency, µM (highest dose often 57.6 µM), for inactives: at the highest dose activity change, negative = inhibition, hits mostly inhibitors. AID 1347051; also: % is scaled to controls: 0 for no effect and ±100 for the full control effect; nearly all actives have a fitted effect of over 70% in size
An asterisk follows results filed as active; i = inactive; ? = inconclusive; . = no result given; [ ] = another dose, or the depositor's remark. Unless noted, calls follow the shape of the full dose curve. Potency is read from the fitted curve at half-maximal effect.

SMILES	NIH3T3 tox	HEK293 tox	Luciferase inh	NPR1 antag	NPR1 antag cnf	Npr2 selectivity	FLuc counter	GloSensor cGMP
COCCn1c(C)cnc1CC1CCCN(Cc2cccc(F)c2)C1 (stereo not given)	-29.5%	-25.1%	i	-1.9%	.	.	.	.
CCn1nc(CC(C)C)cc1C(=O)N1CCN(CCn2cccc2)CC1	?	?	i	-2.1%	.	.	.	.
COC(=O)[C@@H]1Cc2ncn(Cc3ccc(Cl)cc3)c2CN1Cc1cccc(C#N)c1	?	63.1µM*	i	?	?	?	-0.6%[86.2 µM]	?
COc1ccc2cc1Nc1ccc(cc1)C[C@H](NCC1CC1)C(=O)N(C)[C@@H](C(=O)Nc1ccccc1)C2	-27.9%	?	i	0.7%	.	.	.	.
COc1ccc(CC(=O)NC2CCN(c3cc(-c4ccc(Cl)cc4)[nH]n3)C2)cc1OC (stereo not given)	?	?	i	10µM*	19.3µM*	21.7µM*	-1.7%	10.9µM*
COc1ccc(C(=O)N2CCC(n3cc(-c4nc(-c5ccccc5)no4)nn3)CC2)cc1	?	?	i	?	21.7µM*	24.3µM*	-16.1%	21.7µM*
CCc1noc(-c2cccn3c(CNC(=O)c4ccccc4)nnc23)n1	4.9%	-10.4%	i	8.8%	.	.	.	.
CN(C)Cc1cn2c(=O)n(C)cc(-c3ccc(F)c(Cl)c3)c2n1	?	?	i	4.6%[70.6 µM]	.	.	.	.
O=C(CCCc1c[nH]c2ccccc12)N1CCC(c2noc(COc3ccc(F)cc3)n2)CC1	?	?	i	11.2µM*	21.7µM*	24.3µM*	3.2%	17.2µM*
COc1cccc(-c2noc(CC3CCN(C(=O)c4ccc(OC)cc4C)CC3)n2)c1	?	?	i	3.55µM*	3.43µM*	4.85µM*	1.5%	2.73µM*
CCOc1ccc(CN2CCN(c3nc4ccccc4o3)CC2CCO)cc1 (stereo not given)	-17.1%	35.5µM*	i	14.1µM*	21.7µM*	24.3µM*	-1.9%	21.7µM*
O=C(CN1C(=O)CNC1=O)NCCc1noc(-c2ccccc2)n1	0.9%	-7.7%	i	0.6%	.	.	.	.
COc1cc(OC)cc(C(=O)Nc2ccc3c(c2)CN(Cc2ccc(F)cc2)C(=O)C(C)O3)c1 (stereo not given)	?	?	i	-19.6%	.	.	.	.
N#Cc1cccnc1N1CCC(NC(=O)c2ccc3nccn3c2)CC1	-62.7%	?	i	11.2µM*	21.7µM*	24.3µM*	1.8%	19.3µM*
COc1ccc(C2Cn3nnc(C(=O)N4CCN(C(=O)Cc5ccc(F)cc5)CC4)c3CO2)cc1 (stereo not given)	-10.4%	?	i	8.91µM*	13.7µM*	15.3µM*	-0.5%	13.7µM*
O=C1COc2ccc(-c3ccc4c(c3)OCO4)nc2CN1Cc1ccc(F)cc1	?	56.2µM*	i	?	?	35.3µM*	5.7%[86.2 µM]	?
CC(C)C[C@@H]1N[C@H](C(=O)NCCN2CCCC2)Cc2c[nH]c3cccc1c23	?	?	i	-6.9%[70.6 µM]	.	.	.	.
O=C(c1ccc2c(c1)OCO2)N1CCN(c2cc(-c3ccc(Cl)cc3)[nH]n2)CC1	?	?	i	?	24.3µM*	?	-11.4%	24.3µM*
Cc1cccc(C)c1-c1nnc2ccc(C(=O)NCC(C)C)cn12	-23.8%[138 µM]	-25.8%[172 µM]	.	.	.	.	.	.
Cc1ccc([S+](=O)([O-])N2CCC[C@@H]2C(=O)N2CCCC(c3nc4ccncc4[nH]3)C2)cc1 (stereo not given in full)	-4.6%	i	.	.	.	.	.	.
COc1ccc(-c2ccc(C(=O)N3CCN(C(=O)c4ccccc4Cl)CC3)cc2)nn1	-25.2%	?	.	.	.	.	.	.
O=S(=O)(c1ccccc1)N1CCCC(c2nc(CCOCC3CCCC3)no2)C1 (stereo not given)	-25.6%	?	i	-21.9%	?	?	0.0%	?
COc1ccccc1Nc1ncc2c(n1)CN(C(=O)c1ccccc1)CCN2	?	?	i	31.6µM*	39.6µM*	?	-11.5%[86.2 µM]	39.6µM*
COc1ccc(CCNC(=O)[C@@H]2CCCN2c2nccc(Nc3ccccc3Cl)n2)cc1	-14.4%	?	.	.	.	.	.	.
O=C(c1ccc(Cl)nc1)N1CCCC(c2nn(-c3ccccn3)c(=O)[nH]2)C1 (stereo not given)	i	i	.	.	.	.	.	.
SMILES	NIH3T3 tox	HEK293 tox	Luciferase inh	NPR1 antag	NPR1 antag cnf	Npr2 selectivity	FLuc counter	GloSensor cGMP
CC1=C[C@@H](CC#N)[C@H](C(C)C)C[C@H]1CC(=O)N(C)CCc1ccccn1	1.4%[174 µM]	-16.3%[172 µM]	i	-13.9%[70.6 µM]	.	.	.	.
COc1ccc(-c2cc(C[C@@H]3CC[C@H](O)[C@@H](CNCc4ccccc4OC)O3)no2)cc1	56.2µM*	31.6µM*	?	28.2µM*	31.4µM*	35.3µM*	?	?
Cc1cccc(-c2cccc(CN3CCC(NC(=O)c4ccc(C(F)(F)F)cc4)CC3)c2)c1	-11.4%	-22.5%	.	.	.	.	.	.
O=C(CC1CCCC1)N1CCN2CCS(=O)(=O)N(C3CC3)C(=O)C2C1 (stereo not given)	-32.9%	?	.	.	.	.	.	.
COc1ccc(C2Cn3nnc(-c4nc(C5CC5)no4)c3CO2)cc1 (stereo not given)	-34.1%	-10.6%	i	?	?	-21.6%	2.2%	-16.5%
Cc1ccc(Cn2c(-c3ccc(F)cc3)nc(C)c(CCO)c2=O)cc1C	-33.7%	?	i	-10.4%	.	.	.	.
Cn1ccc(NC(=O)C2(C)CCCc3cnc(Nc4ccccc4)nc32)n1 (stereo not given)	?	?	i	8.0%[70.6 µM]	.	.	.	.
O=C(c1ccc(F)cc1)N1CCC(Cc2nc(-c3ccccc3)no2)CC1	?	?	i	5.01µM*	4.85µM*	6.11µM*	0.2%	5.44µM*
COc1ccc(CN2CC(Oc3ccccc3C(=O)NC3CC3)C2)c(OC)c1	-27.4%	?	i	-1.6%	.	.	.	.
Cc1noc2c(NCCc3ccccn3)cc(-c3cccnc3)nc12	?	-13.0%[172 µM]	i	3.2%[70.6 µM]	.	.	.	.
COc1cc(CNC(=O)c2ccc3c(c2)N(C(=O)c2ccc(F)cc2)CC3)cc(OC)c1	?	?	i	?	21.7µM*	24.3µM*	2.7%	21.7µM*
